Records with an inconclusive call do not appear. The source made the active and inactive calls. Unless noted, calls come from the whole dose curve; as a rule, active = well fitted curve in the direction sought with a large enough effect; inconclusive = small, poorly fitted or top-dose-only effect, or another doubt; inactive = no such curve, though single readings can be large; an effect the other way counts as inactive or inconclusive.
Key:
[1] = biological target: Estrogen receptor (Homo sapiens) (UniProt P03372); test: qHTS assay for small molecule agonists of estrogen receptor alpha signaling (AID 588514; calls by dose curve;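 note: 0% = vehicle only and 100% = reference agonist; nearly all actives have a fitted effect of over 70% in size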)
Estrogen receptor (Homo sapiens), sequence (P03372 whole entry, looked up): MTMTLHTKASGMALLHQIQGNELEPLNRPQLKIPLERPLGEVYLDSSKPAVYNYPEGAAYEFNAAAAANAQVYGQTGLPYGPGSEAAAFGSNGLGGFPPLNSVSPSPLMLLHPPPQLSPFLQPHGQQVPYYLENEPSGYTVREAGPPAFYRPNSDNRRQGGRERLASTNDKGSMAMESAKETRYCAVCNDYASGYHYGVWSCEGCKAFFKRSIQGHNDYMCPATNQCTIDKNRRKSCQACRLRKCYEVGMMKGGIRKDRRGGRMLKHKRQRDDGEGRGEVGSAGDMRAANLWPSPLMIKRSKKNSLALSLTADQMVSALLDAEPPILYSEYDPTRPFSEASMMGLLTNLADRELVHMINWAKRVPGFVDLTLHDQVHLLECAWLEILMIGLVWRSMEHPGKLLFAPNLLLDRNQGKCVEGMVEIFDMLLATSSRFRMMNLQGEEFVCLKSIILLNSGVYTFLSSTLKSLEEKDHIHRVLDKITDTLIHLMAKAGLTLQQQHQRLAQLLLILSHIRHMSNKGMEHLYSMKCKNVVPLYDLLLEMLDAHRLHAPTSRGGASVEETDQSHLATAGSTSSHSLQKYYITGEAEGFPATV
In short: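 Efficacy is expressed against 20 nM 17-beta-estradiol (100%) and DMSO basal (0%); EC50 from Hill equation. Assay: beta-lactamase reporter in ER-alpha-UAS-bla HEK 293 cells, 18 h compound incubation, CCF4 detection.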

[2] = biological target: Glucocorticoid receptor (Homo sapiens) (UniProt P04150); test: qHTS assay for small molecule antagonists of glucocorticoid receptor signaling (AID 588533; active = well fitted inhibition curve with a large enough effect in the signal ratio, with a control signal flat, not every such curve was filed as active; the % refers to the signal ratio; note: % is set by controls: 0 for no effect and ±100 for the full control effect)
Glucocorticoid receptor (Homo sapiens), sequence (P04150 whole entry, looked up): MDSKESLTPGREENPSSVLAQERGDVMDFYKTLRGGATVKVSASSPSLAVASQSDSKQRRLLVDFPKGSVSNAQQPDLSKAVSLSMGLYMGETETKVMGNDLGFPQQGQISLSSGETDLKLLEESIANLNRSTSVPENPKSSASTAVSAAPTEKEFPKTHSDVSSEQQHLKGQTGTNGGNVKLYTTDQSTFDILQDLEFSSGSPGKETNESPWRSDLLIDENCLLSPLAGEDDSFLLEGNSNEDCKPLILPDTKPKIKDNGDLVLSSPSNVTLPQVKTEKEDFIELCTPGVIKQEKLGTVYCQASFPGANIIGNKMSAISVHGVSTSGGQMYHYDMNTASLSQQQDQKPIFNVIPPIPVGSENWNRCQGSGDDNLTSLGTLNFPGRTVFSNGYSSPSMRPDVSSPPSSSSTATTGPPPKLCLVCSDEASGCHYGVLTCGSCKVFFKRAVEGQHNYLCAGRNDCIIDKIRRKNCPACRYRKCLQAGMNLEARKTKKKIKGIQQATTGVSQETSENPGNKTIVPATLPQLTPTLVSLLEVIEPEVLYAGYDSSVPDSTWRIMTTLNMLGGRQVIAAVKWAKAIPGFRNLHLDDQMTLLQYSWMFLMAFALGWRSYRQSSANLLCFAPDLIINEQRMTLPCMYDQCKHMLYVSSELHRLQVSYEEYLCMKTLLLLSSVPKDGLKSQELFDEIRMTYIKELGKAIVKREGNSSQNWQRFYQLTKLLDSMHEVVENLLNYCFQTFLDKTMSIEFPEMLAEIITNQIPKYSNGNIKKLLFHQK
In short: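 Antagonist-mode qHTS: compound titrations added to GRE-bla HeLa cells, then dexamethasone 2 nM final; 18 h, 37 C. CCF4 FRET fluorescence normalized to dexamethasone and DMSO; IC50 from Hill fit.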

[3] = biological target: Peroxisome proliferator-activated receptor gamma (Homo sapiens) (UniProt P37231); test: qHTS assay for small molecule agonists of peroxisome proliferator-activated receptor gamma signaling (AID 588536; active = well fitted curve in the direction sought with a large enough effect in the signal ratio, with a control signal flat, not every such curve was filed as active; the % refers to the signal ratio;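 note: 0% = DMSO basal wells and 100% = rosiglitazone at 2 µM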)
Peroxisome proliferator-activated receptor gamma (Homo sapiens), sequence (P37231 whole entry, looked up): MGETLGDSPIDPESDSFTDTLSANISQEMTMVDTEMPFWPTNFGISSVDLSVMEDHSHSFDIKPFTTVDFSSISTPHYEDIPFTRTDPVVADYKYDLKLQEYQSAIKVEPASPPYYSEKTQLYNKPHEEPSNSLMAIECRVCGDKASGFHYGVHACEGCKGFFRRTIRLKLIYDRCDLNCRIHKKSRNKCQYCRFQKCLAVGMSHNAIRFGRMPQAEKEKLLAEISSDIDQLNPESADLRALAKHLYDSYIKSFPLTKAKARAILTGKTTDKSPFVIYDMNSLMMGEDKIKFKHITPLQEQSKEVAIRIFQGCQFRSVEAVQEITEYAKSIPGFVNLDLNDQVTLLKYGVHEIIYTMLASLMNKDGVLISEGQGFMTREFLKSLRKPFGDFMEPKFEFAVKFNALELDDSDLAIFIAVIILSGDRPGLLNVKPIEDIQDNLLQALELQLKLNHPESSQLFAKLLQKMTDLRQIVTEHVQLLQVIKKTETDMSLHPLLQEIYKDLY
In short: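 This is an agonist-mode beta-lactamase reporter assay in HEK293 PPAR-gamma-UAS-bla cells with 1% charcoal/dextran FBS. Compound titrations ran 16 h at 37 C before CCF4 detection. EC50 and efficacy are Hill fits scaled to 2 uM rosiglitazone (100%) and DMSO basal.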

[4] = biological target: Vitamin D3 receptor (Homo sapiens) (UniProt P11473); test: qHTS assay for small molecule antagonists of vitamin D receptor signaling (AID 588541; calls by dose curve;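 note: receptor activated by calcitriol during compound treatment; series mostly up to about 77 µM; % is set by controls: 0 for no effect and ±100 for the full control effect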)
Vitamin D3 receptor (Homo sapiens), sequence (P11473 whole entry, looked up): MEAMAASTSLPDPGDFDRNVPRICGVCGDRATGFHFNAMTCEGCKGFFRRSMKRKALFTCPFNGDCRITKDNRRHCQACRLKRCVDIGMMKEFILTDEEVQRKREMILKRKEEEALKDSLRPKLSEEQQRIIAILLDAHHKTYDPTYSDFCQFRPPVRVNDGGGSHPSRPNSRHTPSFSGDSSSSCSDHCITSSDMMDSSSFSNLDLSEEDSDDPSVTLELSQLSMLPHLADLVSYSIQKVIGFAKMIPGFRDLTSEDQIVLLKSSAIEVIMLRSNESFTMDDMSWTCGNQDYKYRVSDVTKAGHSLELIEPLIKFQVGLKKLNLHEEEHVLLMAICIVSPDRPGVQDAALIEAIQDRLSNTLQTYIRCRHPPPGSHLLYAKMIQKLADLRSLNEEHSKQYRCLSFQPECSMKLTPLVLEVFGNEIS
In short: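 VDR-UAS-bla HEK293T cells in 2% charcoal-stripped FBS were stimulated with 1-alpha,25-dihydroxyvitamin D3 (3 nM final) plus compound for 16 h at 37 C. The beta-lactamase CCF4 readout was normalized to 50 nM agonist and DMSO, and Hill fits gave IC50.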

[5] = biological target: Vitamin D3 receptor (Homo sapiens) (UniProt P11473); test: qHTS assay for small molecule agonists of vitamin D receptor signaling (AID 588543; calls by dose curve;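 note: 0% = DMSO basal and 100% = reference agonist control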)
In short: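 β-lactamase reporter, VDR-UAS-bla HEK293T, agonist mode. Cells plated 5 h at 37 °C, compound titration 16 h at 37 °C, CCF4 dye 2 h RT, ratio 460/530 nm. Hill fit → EC50, efficacy vs 50 nM 1α,25-(OH)2D3.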

[6] = biological target: Thyroid hormone receptor beta (Homo sapiens) (UniProt P10828); test: qHTS assay for small molecule agonists of thyroid hormone receptor beta signaling (AID 588545; calls by dose curve)
Thyroid hormone receptor beta (Homo sapiens), sequence (P10828 whole entry, looked up): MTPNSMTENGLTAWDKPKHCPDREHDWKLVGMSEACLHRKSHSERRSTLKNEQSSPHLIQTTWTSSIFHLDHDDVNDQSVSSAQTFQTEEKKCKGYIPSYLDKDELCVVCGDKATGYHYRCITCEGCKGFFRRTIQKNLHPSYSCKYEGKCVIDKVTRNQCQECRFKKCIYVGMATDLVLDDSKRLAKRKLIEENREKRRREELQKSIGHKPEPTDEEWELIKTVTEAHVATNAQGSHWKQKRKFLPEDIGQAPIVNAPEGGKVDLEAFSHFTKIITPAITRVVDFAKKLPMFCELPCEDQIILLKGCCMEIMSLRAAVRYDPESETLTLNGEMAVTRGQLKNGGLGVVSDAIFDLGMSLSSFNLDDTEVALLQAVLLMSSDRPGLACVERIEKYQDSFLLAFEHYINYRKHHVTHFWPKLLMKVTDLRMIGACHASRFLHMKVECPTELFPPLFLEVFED
In short: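 Agonist activity was read as beta-lactamase CCF4 fluorescence (405 ex, 460/530 em), scaled between DMSO (0%) and 10 nM T3 (100%), then Hill-fitted for EC50 and efficacy. HEK 293 TR-UAS-bla cells in 2% charcoal/dextran FBS medium were exposed 18 h at 37 C.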

[7] = qHTS assay for small molecule antagonists of retinoid X receptor alpha signaling (AID 588546; active = well fitted inhibition curve with a large enough effect in the signal ratio, with a control signal flat, not every such curve was filed as active; the % refers to the signal ratio;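 note: cells stimulated with 9-cis-retinoic acid as agonist; % is set by controls: 0 for no effect and ±100 for the full control effect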); conditions: HEK293T RXRa-UAS-bla, beta-lactamase ratio, antagonist mode; measured here: W530 green channel, cytotoxicity proxy
In short: (§1)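 Beta-lactamase reporter inhibition, read as CCF4 fluorescence ratio (ex 405, em 460/530 nm) after 2 h at RT. HEK293T UAS-bla cells, 2500/well, were stimulated with 9-cis-RA at 500 or 100 nM final alongside test compound for 18 h at 37 C.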

[8] = biological target: Retinoic acid receptor RXR-alpha (Homo sapiens) (UniProt P19793); test: as above; conditions: HEK293T RXRa-UAS-bla, beta-lactamase ratio, antagonist mode
Retinoic acid receptor RXR-alpha (Homo sapiens), sequence (P19793 whole entry, looked up): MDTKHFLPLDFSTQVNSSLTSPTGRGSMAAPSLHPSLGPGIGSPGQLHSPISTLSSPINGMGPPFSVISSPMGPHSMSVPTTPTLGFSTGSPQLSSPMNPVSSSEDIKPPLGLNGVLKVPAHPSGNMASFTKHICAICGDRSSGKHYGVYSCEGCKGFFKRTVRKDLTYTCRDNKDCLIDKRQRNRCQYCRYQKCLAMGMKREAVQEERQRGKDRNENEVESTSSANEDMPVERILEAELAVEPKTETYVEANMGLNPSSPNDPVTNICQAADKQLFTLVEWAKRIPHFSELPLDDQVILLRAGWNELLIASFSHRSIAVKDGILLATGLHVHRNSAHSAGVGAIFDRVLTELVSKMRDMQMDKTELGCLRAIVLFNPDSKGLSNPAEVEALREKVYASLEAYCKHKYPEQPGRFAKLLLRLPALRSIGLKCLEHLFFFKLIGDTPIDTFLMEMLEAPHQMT
In short: as §1

[9] = qHTS assay for small molecule activators of the nuclear factor-kappa B (NF-kB) signaling pathway (AID 651749; active = well fitted activation curve with a large enough effect in the signal ratio; the % refers to the signal ratio; note: series mostly up to about 77 µM; % of control where 0% means no effect); conditions: NF-kB-bla ME-180 cells, beta-lactamase FRET ratio, 16 h; activation: stronger effect = higher value
In short: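 In this qHTS format, compounds acting as activators increase NF-kB-driven beta-lactamase in ME-180 cells, measured as disrupted FRET after 16 hr exposure at 37C and 5% CO2.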

[10] = qHTS assay for environmental chemicals that activate the Aryl hydrocarbon Receptor (AhR) signaling pathway (AID 651777); conditions: 1A2-DRE human hepatoma cells, luciferase, 24 h; activation: stronger effect = higher value; note: % of control where 0% means no effect; nearly all actives have a fitted effect of over 15% in size
In short: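 Concentration–response screening used 1,200 1A2-DRE cells per well, 24 hr compound exposure (37 C, 5% CO2), and One-Glo luminescence as the AhR-driven CYP1A2 reporter signal.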

[11] = biological target: Peroxisome proliferator-activated receptor alpha (Homo sapiens) (UniProt Q07869); test: qHTS assay for small molecule agonists of the peroxisome proliferator-activated receptor alpha (PPARalpha) signaling pathway (AID 651778); conditions: PathHunter PPARalpha complementation, chemiluminescence, 6 h; max response: stronger effect = higher value; note: % of control where 0% means no effect
Peroxisome proliferator-activated receptor alpha (Homo sapiens), sequence (Q07869 whole entry, looked up, the tested form may be a part): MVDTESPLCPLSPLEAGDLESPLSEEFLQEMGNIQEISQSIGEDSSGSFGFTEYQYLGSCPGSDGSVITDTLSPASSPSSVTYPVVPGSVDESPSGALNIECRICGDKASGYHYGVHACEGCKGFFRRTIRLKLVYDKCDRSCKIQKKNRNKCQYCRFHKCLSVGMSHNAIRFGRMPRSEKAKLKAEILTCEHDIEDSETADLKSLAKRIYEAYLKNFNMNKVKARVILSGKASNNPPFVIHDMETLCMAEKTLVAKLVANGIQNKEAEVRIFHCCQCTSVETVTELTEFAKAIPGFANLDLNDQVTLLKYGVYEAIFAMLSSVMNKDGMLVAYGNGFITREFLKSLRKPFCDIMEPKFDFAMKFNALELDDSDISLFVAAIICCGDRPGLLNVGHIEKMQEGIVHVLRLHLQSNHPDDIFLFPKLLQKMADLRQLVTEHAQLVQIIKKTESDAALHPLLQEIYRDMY
In short: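 Enzyme-fragment complementation assay in which ligand-bound PPARalpha translocates and forms an active enzyme that generates chemiluminescence. Cells were plated overnight, exposed to compound for 6 hr at 37 C, and then given detection reagent for 60 min at room temperature.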

[12] = qHTS assay for small molecule agonists of the antioxidant response element (ARE) signaling pathway measured by Nrf2-dependant transcriptional activity (AID 720636; active = well fitted curve in the direction sought with a large enough effect in the repeat runs; an effect the other way counts as inactive or inconclusive;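 note: HepG2 cells with an ARE-driven luciferase reporter; % of control where 0% means no effect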)
In short: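 Attachment 6 hr at 37 C, then compound versus DMSO vehicle for 16 hr in ARE-luc HepG2 cells (1% dialyzed FBS); luminescence recorded 30 min after ONE-Glo addition at room temperature.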

[13] = qHTS assay for cell viability of HEK293 cells (AID 743288); conditions: ATP luminescence (CellTiter-Glo), 18 h; max response: stronger effect = lower value; note: % is set by controls: 0 for no effect and ±100 for the full control effect; nearly all actives have a fitted effect of over 50% in size
In short: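 ATP luminescence (CellTiter-Glo) reports metabolically competent cell number after parental HEK293 cells, 2,000/well, were treated with DMSO-dissolved compounds for 18 h at 37 C; reagent incubation 30 min, room temperature.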

[14] = qHTS assay for cell viability of the p53RE-bla HCT-116 cell line (AID 743292); note: % is set by controls: 0 for no effect and ±100 for the full control effect; nearly all actives have a fitted effect of over 55% in size
In short: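 Compound-exposed HCT-116 (p53RE-bla) cells, 4,000 per well, were kept 16 h at 37 C following a 5 h preincubation. Cell number was estimated from total ATP by CellTiter-Glo luminescence read after 30 min at room temperature.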

[15] = biological target: Nuclear receptor subfamily 1 group I member 2 (Rattus norvegicus) (UniProt Q9R1A7); test: qHTS assay for small molecule activators of the rat pregnane X receptor (rPXR) signaling pathway (AID 651751; call rule not given here; note: 0% is about no effect); conditions: rPXR reporter cells, luciferase (One-Glo), 24 h
Nuclear receptor subfamily 1 group I member 2 (Rattus norvegicus), sequence (Q9R1A7 whole entry, looked up): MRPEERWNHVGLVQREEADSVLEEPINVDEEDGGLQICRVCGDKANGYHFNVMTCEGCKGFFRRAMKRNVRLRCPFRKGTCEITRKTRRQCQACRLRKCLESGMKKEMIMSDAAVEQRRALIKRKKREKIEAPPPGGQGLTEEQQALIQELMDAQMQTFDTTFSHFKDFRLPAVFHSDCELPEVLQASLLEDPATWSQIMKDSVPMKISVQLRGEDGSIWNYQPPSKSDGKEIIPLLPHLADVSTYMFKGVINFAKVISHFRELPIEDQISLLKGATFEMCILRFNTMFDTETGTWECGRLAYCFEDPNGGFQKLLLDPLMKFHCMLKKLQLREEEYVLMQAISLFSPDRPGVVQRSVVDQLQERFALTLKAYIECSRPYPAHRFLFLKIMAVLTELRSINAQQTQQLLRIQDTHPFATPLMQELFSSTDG

[16] = qHTS assay for small molecule activators of the human pregnane X receptor (PXR) signaling pathway (AID 720659; call rule not given here; note: 0% is about no effect)
[17] = biological target: Glucocorticoid receptor (Homo sapiens) (UniProt P04150); test: qHTS assay for small molecule agonists of glucocorticoid receptor signaling (AID 588532; active = well fitted curve in the direction sought with a large enough effect in the signal ratio, with a control signal flat; the % refers to the signal ratio;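 note: 100% = dexamethasone at 0.1 µM and 0% = DMSO only wells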); conditions: HeLa MMTV-bla, beta-lactamase ratio, agonist, 18 h; stronger effect = higher value; percent of dexamethasone control, DMSO zero
In short: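 HeLa GRE-bla reporter cells; 18 h compound exposure at 37 C; 2 h CCF4 loading at room temperature; fluorescence at 460 and 530 nm; EC50 by Hill equation.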

[18] = qHTS assay for small molecule agonists of retinoid X receptor alpha signaling (AID 588544; calls by dose curve;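 for activation: 0% = DMSO basal wells and 100% = reference agonist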); conditions: HEK293T RXRa-UAS-bla, beta-lactamase reporter, 18 h; 530 nm emission
[19] = biological target: Retinoic acid receptor RXR-alpha (Homo sapiens) (UniProt P19793); test: as above
[20] = qHTS assay for small molecule agonists of the antioxidant response element (ARE) signaling pathway measured by Nrf2-dependant transcriptional activity - cell viability counter screen (AID 720653; active = well fitted curve in the direction sought with a large enough effect in the repeat runs; an effect the other way counts as inactive or inconclusive; note: % is set by controls: 0 for no effect and ±100 for the full control effect); conditions: ARE-bla HepG2 viability, CellTiter-Glo ATP luminescence, 16 h; max response: stronger effect = lower value
In short: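 ARE-bla HepG2 cells treated with compounds for 16 h at 37C; this counter screen measures viability as intracellular ATP by CellTiter-Glo luminescence after 30 min at room temperature.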

| Compound | Potency [1] | Potency [2] | outcome [3] | Potency [4] | outcome [5] | Potency [6] | max response [7] [%] | max response [8] | activation [9] | activation [10] | max response [11] | Potency [12] | max response [13] | Potency [14] | max response [15] | outcome [16] | activation [17] | max response [18] [%] | Potency [19] | max response [20] |
| --- | --- | --- | --- | --- | --- | --- | --- | --- | --- | --- | --- | --- | --- | --- | --- | --- | --- | --- | --- | --- |
| CCc1c(C(=O)O)c(=O)cnn1-c1ccc(Cl)cc1 | inactive | inactive | inactive | inactive | inactive | inactive | -1.3 | 7.37% (inactive) | -0.428% (inactive) | 0.0279% (inactive) | 3.7% (inactive) | inactive | -15.5% (inactive) | inactive | -1.29% (inactive) | inactive | – | – | – | – |
| c1ccc2cc3ccccc3cc2c1 | inactive | inactive | inactive | inactive | – | – | 21.2 | -8.21% (inactive) | – | 1.49% (inactive) | -0.274% (inactive) | – | -2.63% (inactive) | inactive | 4.65% (inactive) | – | 13.3% (inactive) | -12.9 | inactive | -8% (inactive) |
| CN(C)Cc1cc(CN(C)C)c(O)c(CN(C)C)c1 | inactive | inactive | – | – | – | inactive | -16.5 | -13.1% (inactive) | -0.675% (inactive) | -0.0067% (inactive) | -1.39% (inactive) | inactive | -7.71% (inactive) | inactive | 1.59% (inactive) | inactive | – | -13.7 | inactive | – |
| CC(C)c1cccc(C(C)C)c1 | inactive | – | inactive | inactive | inactive | inactive | -3.77 | -4.2% (inactive) | -0.667% (inactive) | 2.18% (inactive) | -1.99% (inactive) | – | -5.18% (inactive) | inactive | -1.81% (inactive) | inactive | -12.5% (inactive) | -9.24 | inactive | -8.28% (inactive) |
| c1ccc2c(c1)Cc1ccccc1-2 | inactive | inactive | inactive | inactive | – | inactive | -16.6 | -2.65% (inactive) | -1.09% (inactive) | 1.34% (inactive) | -0.262% (inactive) | inactive | -4.41% (inactive) | inactive | -3.34% (inactive) | inactive | – | -12.1 | inactive | -7.29% (inactive) |

— PubChem BioAssay (NCATS)
